# BoNT F protease – BoNT/F light chain protease inhibitors, primary screen, biochemical, flow cytometry, MLPCN library; Botulinum neurotoxin type F light chain protease (Clostridium botulinum); Multiplex microsphere protease cleavage assay; inhibition, % at 10 µM; actives 0.22% (n = 360,000); AID 588497, 2011; in the data active means inhibition above about 35%, passing the limit was not always enough; inconclusive means no clear call, values can overlap the other calls; further: plate controls were buffer without enzyme for full effect and enzyme alone for no effect
# BoNT A protease – BoNT/A light chain protease inhibitors, primary screen, biochemical, flow cytometry, MLPCN library; Botulinum neurotoxin type A light chain protease (Clostridium botulinum A str. ATCC 3502); multiplex microsphere protease substrate cleavage; inhibition, % at 10 µM; actives 0.17% (n = 360,000); further: plate controls were buffer without enzyme for full effect and enzyme alone for no effect
# Anthrax LF prot – Bacillus anthracis LF protease inhibitors, primary screen, biochemical, multiplex microsphere, MLPCN library. Lethal factor (Bacillus anthracis), P15917. inhibition, % at 10 µM. actives 0.12% (n = 360,000). multiplex microsphere protease cleavage assay. AID 588501, 2011; further: plate controls were buffer without enzyme for full effect and enzyme alone for no effect
# Target sequence (P15917 whole entry, looked up): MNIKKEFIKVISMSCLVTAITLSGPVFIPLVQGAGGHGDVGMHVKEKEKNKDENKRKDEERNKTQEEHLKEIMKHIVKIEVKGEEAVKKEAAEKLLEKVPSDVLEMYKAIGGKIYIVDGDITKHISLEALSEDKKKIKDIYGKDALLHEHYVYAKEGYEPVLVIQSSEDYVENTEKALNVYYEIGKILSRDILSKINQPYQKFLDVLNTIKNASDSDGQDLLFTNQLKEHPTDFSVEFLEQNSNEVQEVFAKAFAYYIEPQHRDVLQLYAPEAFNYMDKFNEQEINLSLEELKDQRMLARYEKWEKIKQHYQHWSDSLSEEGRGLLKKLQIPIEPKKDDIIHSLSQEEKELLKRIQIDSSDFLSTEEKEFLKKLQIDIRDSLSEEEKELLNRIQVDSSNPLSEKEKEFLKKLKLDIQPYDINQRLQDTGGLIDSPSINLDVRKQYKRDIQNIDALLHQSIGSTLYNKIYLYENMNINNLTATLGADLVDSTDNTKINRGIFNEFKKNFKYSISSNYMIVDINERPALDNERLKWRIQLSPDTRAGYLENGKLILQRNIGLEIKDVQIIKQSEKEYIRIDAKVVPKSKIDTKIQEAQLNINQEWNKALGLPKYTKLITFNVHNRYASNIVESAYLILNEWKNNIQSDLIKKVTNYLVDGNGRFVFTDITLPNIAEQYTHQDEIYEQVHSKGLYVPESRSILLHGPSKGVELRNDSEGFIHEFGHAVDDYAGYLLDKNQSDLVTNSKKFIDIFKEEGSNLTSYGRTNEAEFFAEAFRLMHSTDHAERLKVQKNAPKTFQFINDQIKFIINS
# GDH-TPI counter-1 – GDH-TPI coupling enzyme inhibitors, primary screen, artefact control for M. tuberculosis FBA inhibitor project, biochemical, absorbance, full deck | GDH-TPI coupled enzyme counterscreen, NADH absorbance | inhibition, % at 4.8 µM | actives 1.2% (n = 360,000); in the data active means inhibition above about 30%;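 further: 0% = DMSO wells and 100% = wells lacking the enzyme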
# FBA Mtb inh – Mtb FBA enzyme inhibitors, primary screen, biochemical, fluorescence, strain H37Rv | purified M. tuberculosis FBA, fluorescence read-out | actives 2.3% (n = 360,000) | Fructose-bisphosphate aldolase (Mycobacterium tuberculosis (strain ATCC 25618 / H37Rv)), … | inhibition, % at 1 µM | AID 588726, 2011; in the data active means inhibition above about 27%;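 further: 0% = vehicle and 100% = reference inhibitor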
# Autofluor counter – counter-screen for toxin protease inhibitors: compound fluorescence; compound autofluorescence counterscreen, microsphere flow cytometry; hits give high values; fluorescence intensity (no concentration beside the values); actives 3.1% (n = 360,000); AID 624483; in the data active means fluorescence intensity above about 16000; inconclusive means no clear call, values can overlap the other calls
# Mtb FBA inh conf – M. tuberculosis aldolase blockers, biochemical, fluorescence, strain H37Rv, confirmation. shares compounds with FBA Mtb inh. purified M. tuberculosis FBA, fluorescence read-out. inhibition, % at 1 µM. actives 78% (n = 5,600). AID 651616, 2012; in the data active means inhibition above about 27%;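 further: 0% = vehicle wells and 100% = reference inhibitor wells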
# GDH-TPI counter-2 – GDH-TPI coupling enzyme inhibitors, artefact control for M. tuberculosis FBA inhibitor project, biochemical, fluorescence, high throughput. shares compounds with FBA Mtb inh. GDH-TPI coupled enzyme counterscreen. inhibition, % at 1 µM. actives 81% (n = 5,600). AID 652141, 2013; in the data active means inhibition above about 10%
# * hit, by the source's call; u = inconclusive; x = no result given; + = active, no number. The list is not random: actives were taken first. Their share in the collection is about 6.6%. Unless noted, no stated cut-off is given here; in the data, active means inhibition above about 30%; inconclusive means no clear call, values can overlap the other calls; inactive means below that.
SMILES,BoNT F protease,BoNT A protease,Anthrax LF prot,GDH-TPI counter-1,FBA Mtb inh,Autofluor counter,Mtb FBA inh conf,GDH-TPI counter-2
COCCCNC(=O)C[C@H]1C[C@H](C(=O)N2CCOCC2)[C@@]2(C)c3[nH]c4cc(-c5ccco5)ccc4c3CCN2C1=O,4.0,-0.1,-2.5,0.5,33.2*,3483,15.1,11.4*
Cc1cc(OCC(=O)NCc2ccccn2)c2c(C)cc(=O)oc2c1,-0.1,1.3,-1.4,3.0,79.4*,5450,102.5*,72.2*
CC1=C(C(=O)OCC2CCCO2)C(c2ccncc2)C2=C(CC(C)(C)CC2=O)N1 (centres undefined),-9.3,-0.1,-1.8,-1.0,38.2*,4146,58.5*,58.1*
O=C(CSc1ccccc1F)Nc1ccc2c(c1)OCO2,-12.9,-0.1,4.9,1.3,-2.1,4127,x,x
COCCNC(=O)/C(C#N)=C/c1c(N2CCCCCC2)nc2ccccn2c1=O,3.6,4.0,-19.2,25.0,86.8*,3600,45.4*,47.4*
C=CCNc1ncnc2c1ncn2[C@H]1CN(Cc2ccccc2)C[C@@H](COC(C)=O)O1,-4.9,-0.2,-6.3,3.6,-1.2,3071,x,x
Cc1ccc(C2=NN(S(C)(=O)=O)C(c3cccs3)C2)cc1 (centres undefined),-16.3,-1.9,-8.1,3.5,1.1,u,x,x
COc1ccc(CCNC(=O)c2cc3c(=O)n4ccccc4nc3n(CC3CCCO3)c2=N)cc1 (centres undefined),-0.8,1.1,0.9,15.7,15.2,6773,x,x
N#Cc1cccnc1N1CCC(C(N)=O)CC1,0.3,0.1,-2.0,8.8,30.5*,4250,49.6*,37.9*
CCCc1nc(N2CCOCC2)c(C#N)c2c1CCCC2,-2.6,1.2,1.0,16.6,30.3*,3581,168.5*,140.9*
CCC(CO)Nc1ccn2nc(-c3cccs3)cc2n1 (centres undefined),-1.8,-0.1,-4.7,7.5,38.8*,3609,+,+
O=C1C2CCCN2C(=O)N1CCCCN1CCN(CCO)CC1 (centres undefined),0.4,0.3,-4.3,-0.4,1.4,8467,x,x
COc1cc2sc3cc(NCC[C@@H]4CCCN4C)ccc3c(=O)c2cc1OC,-34.7,7.7,1.3,41.8*,31.9*,4442,+,193.8*
CC(C)NS(=O)(=O)c1ccc(CCC(=O)NCc2cccnc2)cc1,-22.4,1.3,3.9,8.3,2.9,3322,x,x
CCc1cc(=O)oc2cc(C)cc(OC(C)C(=O)NCc3cccnc3)c12 (centres undefined),0.2,-0.9,-1.0,-3.5,105.5*,6158,+,154.2*
N#Cc1ccc(-c2ccc(OCC3CNC(=O)O3)cc2)cc1 (centres undefined),-10.2,-1.3,11.6,0.0,43.8*,3805,+,+
O=C1CCC(C(=O)Nc2ccccc2N2CCOCC2)=NN1,x,x,x,12.2,3.8,x,x,x
CCC1Cc2c(nc(N)c3c(N)nc(N4CCOCC4)c(C#N)c23)O1 (centres undefined),2.2,0.2,-5.3,19.8,36.7*,4205,147.1*,121.9*
CCOC(=O)c1cc(CC)sc1NC(=O)c1ccc([N+](=O)[O-])c(N2CCOCC2)c1,3.3,-0.4,0.0,5.5,-3.3,2550,x,x
NS(=O)(=O)c1cccc(NC(=O)CSc2nnc(C3CC3)n2Cc2ccccc2)c1,-8.1,-1.5,0.1,6.2,-0.6,5853,x,x
C/C=C(/C)C(=O)O[C@H]1[C@@H](O)c2c(ccc3ccc(=O)oc23)OC1(C)C,-1.2,0.0,1.6,20.2,34.3*,3699,92.8*,79.5*
COc1ccc(C(C)=O)cc1CSc1nnc(-c2ccc(Cl)cc2)n1-c1ccccc1,15.0,-0.3,-6.5,8.9,-7.0,3403,x,x
O=c1c2ccccc2n(CC(O)CN2CCOCC2)c2ccccc12 (centres undefined),-4.5,2.0,-0.2,6.9,32.9*,3012,5.2,-1.0
COC(=O)c1ccc(C#Cc2ccccc2)o1,2.0,0.2,-4.0,2.9,57.8*,6167,49.2*,57.1*
CSc1ncccc1C(=O)OC(C)C(=O)Nc1ccc2c(c1)OCCO2 (centres undefined),4.0,-0.2,-5.1,7.1,0.1,3903,x,x
SMILES,BoNT F protease,BoNT A protease,Anthrax LF prot,GDH-TPI counter-1,FBA Mtb inh,Autofluor counter,Mtb FBA inh conf,GDH-TPI counter-2
O=C(CSc1n[nH]c(-c2ccc(S(=O)(=O)N3CCCCC3)cc2)n1)Nc1nccs1,2.2,-0.6,-4.8,17.5,61.3*,11236,64.6*,47.2*
O=c1cc(CN2CCc3ccccc32)c2ccc(O)cc2o1,-4.7,0.0,-1.9,6.2,40.9*,3565,3.4,1.7
COc1ccc(S(=O)(=O)N2CCN(c3nn(C)c(=O)n(C)c3=O)CC2)cc1,-1.6,-0.4,0.2,3.2,-1.5,8998,x,x
C=CCN(c1ccccc1)S(=O)(=O)c1cccc(C(=O)O)c1,-2.0,0.0,0.5,4.0,54.4*,2348,198.9*,189.0*
CCOc1cc(/C=C2/N=C(c3ccc4c(c3)OCO4)OC2=O)ccc1OC(C)=O,-6.9,3.6,2.0,7.4,-1.8,u,x,x
C=CCN(CC=C)Cc1cc(=O)oc2cc(OC)ccc12,-3.0,-1.2,3.3,x,2.2,5705,x,x
CCc1nc(N2CCN(C(=O)c3ccco3)CC2)c(C#N)c2c1COC(C)(C)C2,-1.1,-2.0,-0.8,5.0,40.1*,5011,57.1*,39.0*
CC(C)NC(=O)C1(S(=O)(=O)c2ccccc2)CC=CC1,2.7,0.1,-11.6,8.4,0.4,3487,x,x
CN1C(=O)c2ccccc2N(C)C1c1cccs1 (centres undefined),3.3,0.3,-3.6,15.2,36.0*,3556,199.6*,136.3*
O=C(O)c1ccc(/C=N/NC(=O)c2cc(-c3cccs3)nc3ccccc23)cc1,-0.5,0.4,0.2,23.7,30.6*,2055,+,+
O=c1c2ccccc2nc(-c2cccs2)n1-c1ccc2ccccc2c1,6.9,2.3,2.7,26.2,0.1,10532,x,x
NC(=O)CSc1nnc(Cn2c(=O)sc3ccccc32)n1-c1ccccc1,-3.8,0.1,-9.4,6.9,2.4,5641,x,x
CN(C)CCNC(=O)c1c(NC(=O)c2ccccc2)sc2c1CCCC2,u,-0.9,3.0,22.1,40.4*,3059,113.9*,108.8*
O=C(NCCCN1CCOCC1)c1cc2ccccc2cc1O,-8.9,0.3,-0.6,-3.8,2.1,5411,x,x

# From PubChem
